Measurements: PubChem BioAssay (NCATS)
Records with an inconclusive call do not appear. Unmarked numbers belong to inactive results. Calls of active or inactive are those of the source. Calls come from the whole dose curve; as a rule, active = well fitted inhibition curve with a large enough effect; inconclusive = small, poorly fitted or top-dose-only effect; inactive = no such curve, though single readings can be large or run the other way.
% is set by controls: 0 for no effect and ±100 for the full control effect; potency is the fitted concentration of half-maximal effect.
Note: nearly all actives have a fitted effect of over 60% in size.

Each compound was assayed against Cytochrome P450 2D6 (Homo sapiens) (UniProt P10635) (assay: qHTS Assay for Inhibitors and Substrates of Cytochrome P450 2D6 (AID 891;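 for activity change, negative = inhibition: luciferin methyl ether substrate demethylated by CYP2D6 with NADPH regeneration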)). Details: recombinant CYP2D6, luciferin-ME EGE luminescence; series mostly up to 57.1 µM; activity change, negative = inhibition: at the top concentration.
Chain of Cytochrome P450 2D6 (Homo sapiens) (P10635 whole entry, looked up): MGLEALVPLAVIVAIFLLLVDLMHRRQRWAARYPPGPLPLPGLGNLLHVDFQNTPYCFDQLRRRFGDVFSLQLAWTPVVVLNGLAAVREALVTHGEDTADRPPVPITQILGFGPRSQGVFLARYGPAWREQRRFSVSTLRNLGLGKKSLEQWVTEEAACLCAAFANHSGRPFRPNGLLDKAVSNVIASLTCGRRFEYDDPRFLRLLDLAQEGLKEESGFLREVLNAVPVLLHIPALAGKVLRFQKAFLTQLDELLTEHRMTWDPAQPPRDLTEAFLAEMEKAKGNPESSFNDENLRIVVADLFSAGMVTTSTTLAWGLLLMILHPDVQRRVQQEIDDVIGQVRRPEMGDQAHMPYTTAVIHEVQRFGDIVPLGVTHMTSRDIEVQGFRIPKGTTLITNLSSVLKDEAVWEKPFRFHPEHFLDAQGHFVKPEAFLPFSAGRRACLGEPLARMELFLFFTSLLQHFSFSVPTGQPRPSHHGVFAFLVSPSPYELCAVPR
Procedure, shortened: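 Luminescent read-out of luciferin formed by 5 nM human CYP2D6 demethylating 30 uM Luciferin-ME EGE (Km level) over 60 min at room temperature after NADPH regeneration addition. Data normalized to full inhibition by 1.43 uM quinidine.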
In the case of NCCC[C@@H](CC(=O)N[C@@H]1CCCC[C@H]1C(=O)N[C@H](CC(=O)N[C@@H](CCC(=O)O)CC(=O)O)Cc1ccccc1)NC(=O)C[C@H](CO)NC(=O)[C@@H]1CNCC[C@H]1N, the “activity change, negative = inhibition” value is reported as -8.55%.
For NCCC[C@@H](CC(=O)N[C@@H]1CCNC[C@H]1C(=O)N[C@H](CC(=O)N[C@@H](CCC(=O)O)CC(=O)O)Cc1c[nH]c2ccccc12)NC(=O)C[C@H](CO)NC(=O)[C@@H]1CNCC[C@H]1N, the “activity change, negative = inhibition” value was -12.8%.
COc1cc(/C=C\C(=O)CC(=O)/C=C\c2ccc(O)c(OC)c2)ccc1O was tested, and the Potency was 15.8 µM (active).
CC(C)[C@@H](CC(=O)N[C@@H]1CCCC[C@H]1C(=O)N[C@H](CC(=O)N[C@@H](CCC(=O)O)CC(=O)O)Cc1ccccc1)NC(=O)C[C@H](CO)NC(=O)[C@@H]1CNCC[C@H]1N was tested, and the “activity change, negative = inhibition” value was -0.601%.
With CC(C)C[C@@H](CC(=O)N[C@@H](CCC(=O)O)CC(=O)O)NC(=O)[C@@H]1CNCC[C@H]1NC(=O)C[C@@H](NC(=O)C[C@H](Cc1c[nH]c2ccccc12)NC(=O)[C@@H]1CCCC[C@H]1N)C(C)C the “activity change, negative = inhibition” value was -1.74%.
CC(C)C[C@@H](CC(=O)N[C@@H](CCCN)CC(=O)N[C@@H]1CCCC[C@H]1C(=O)N[C@H](CC(=O)N[C@@H](CCC(=O)O)CC(=O)O)Cc1c[nH]c2ccccc12)NC(=O)[C@@H]1CCCC[C@H]1N was tested, and the “activity change, negative = inhibition” value was -10.2%.
For CC(C)C[C@@H](CC(=O)N[C@@H](CCC(=O)O)CC(=O)O)NC(=O)[C@@H]1CCCC[C@H]1NC(=O)C[C@H](CCCN)NC(=O)C[C@H](CO)NC(=O)[C@@H]1CCCC[C@H]1N, the “activity change, negative = inhibition” value was 35.9%.
With CC(C)[C@@H](CC(=O)N[C@@H]1CCNC[C@H]1C(=O)N[C@H](CC(=O)N[C@@H](CCC(=O)O)CC(=O)O)Cc1c[nH]c2ccccc12)NC(=O)C[C@H](Cc1c[nH]c2ccccc12)NC(=O)[C@@H]1CNCC[C@H]1N the “activity change, negative = inhibition” value was -10.9%.
With CC(C)C[C@@H](CC(=O)N[C@@H](CCC(=O)O)CC(=O)O)NC(=O)[C@@H]1CNCC[C@H]1NC(=O)C[C@@H](NC(=O)C[C@H](Cc1c[nH]c2ccccc12)NC(=O)[C@@H]1CNCC[C@H]1N)C(C)C the “activity change, negative = inhibition” value was -6.82%.
CC(C)C[C@@H](CC(=O)N[C@H](CC(=O)N[C@@H]1CCCC[C@H]1C(=O)N[C@H](CC(=O)N[C@@H](CCC(=O)O)CC(=O)O)CC(C)C)C(C)C)NC(=O)[C@@H]1CNCC[C@H]1N was tested, and the “activity change, negative = inhibition” value was 0.51%.
With NCCC[C@@H](CC(=O)N[C@@H]1CCNC[C@H]1C(=O)N[C@H](CC(=O)N[C@@H](CCC(=O)O)CC(=O)O)Cc1ccccc1)NC(=O)C[C@H](Cc1ccccc1)NC(=O)[C@@H]1CNCC[C@H]1N the “activity change, negative = inhibition” value was -12.1%.
In the case of CC(C)C[C@@H](CC(=O)N[C@@H](CCC(=O)O)CC(=O)O)NC(=O)[C@@H]1CCCC[C@H]1NC(=O)C[C@@H](NC(=O)C[C@H](CO)NC(=O)[C@@H]1CNCC[C@H]1N)C(C)C, the “activity change, negative = inhibition” value is reported as -3.01%.
CC(C)[C@@H](CC(=O)N[C@@H]1CCNC[C@H]1C(=O)N[C@H](CC(=O)N[C@@H](CCC(=O)O)CC(=O)O)Cc1ccccc1)NC(=O)C[C@H](CO)NC(=O)[C@@H]1CCCC[C@H]1N was tested, and the “activity change, negative = inhibition” value was 1.82%.
NCCC[C@@H](CC(=O)N[C@@H]1CCNC[C@H]1C(=O)N[C@H](CC(=O)N[C@@H](CCC(=O)O)CC(=O)O)Cc1c[nH]c2ccccc12)NC(=O)C[C@H](CO)NC(=O)[C@@H]1CCCC[C@H]1N was tested, and the “activity change, negative = inhibition” value was 0.706%.
With CC(C)[C@@H](CC(=O)N[C@@H]1CCNC[C@H]1C(=O)N[C@H](CC(=O)N[C@@H](CCC(=O)O)CC(=O)O)Cc1ccccc1)NC(=O)C[C@H](CO)NC(=O)[C@@H]1CNCC[C@H]1N the “activity change, negative = inhibition” value was -9.15%.
For CC(C)C[C@@H](CC(=O)N[C@@H](CCC(=O)O)CC(=O)O)NC(=O)[C@@H]1CCCC[C@H]1NC(=O)C[C@@H](NC(=O)C[C@H](CO)NC(=O)[C@@H]1CCCC[C@H]1N)C(C)C, the “activity change, negative = inhibition” value was 3.18%.
For CC(C)[C@@H](CC(=O)N[C@@H]1CCNC[C@H]1C(=O)N[C@H](CC(=O)N[C@@H](CCC(=O)O)CC(=O)O)Cc1c[nH]c2ccccc12)NC(=O)C[C@H](Cc1c[nH]c2ccccc12)NC(=O)[C@@H]1CCCC[C@H]1N, the “activity change, negative = inhibition” value was -3.58%.
In the case of CC(C)C[C@@H](CC(=O)N[C@H](CC(=O)N[C@@H]1CCCC[C@H]1C(=O)N[C@H](CC(=O)N[C@@H](CCC(=O)O)CC(=O)O)CC(C)C)C(C)C)NC(=O)[C@@H]1CCCC[C@H]1N, the “activity change, negative = inhibition” value is reported as -8.12%.

What follows are compounds tested against Cytochrome P450 2C19 (Homo sapiens) (UniProt P33261) (assay: qHTS Assay for Inhibitors and Substrates of Cytochrome P450 2C19 (AID 899)). Details: recombinant CYP2C19, luciferin-H EGE luminescence; series mostly up to 57.1 µM; activity, negative = inhibition: at the top concentration.
Chain of Cytochrome P450 2C19 (Homo sapiens) (P33261 whole entry, looked up): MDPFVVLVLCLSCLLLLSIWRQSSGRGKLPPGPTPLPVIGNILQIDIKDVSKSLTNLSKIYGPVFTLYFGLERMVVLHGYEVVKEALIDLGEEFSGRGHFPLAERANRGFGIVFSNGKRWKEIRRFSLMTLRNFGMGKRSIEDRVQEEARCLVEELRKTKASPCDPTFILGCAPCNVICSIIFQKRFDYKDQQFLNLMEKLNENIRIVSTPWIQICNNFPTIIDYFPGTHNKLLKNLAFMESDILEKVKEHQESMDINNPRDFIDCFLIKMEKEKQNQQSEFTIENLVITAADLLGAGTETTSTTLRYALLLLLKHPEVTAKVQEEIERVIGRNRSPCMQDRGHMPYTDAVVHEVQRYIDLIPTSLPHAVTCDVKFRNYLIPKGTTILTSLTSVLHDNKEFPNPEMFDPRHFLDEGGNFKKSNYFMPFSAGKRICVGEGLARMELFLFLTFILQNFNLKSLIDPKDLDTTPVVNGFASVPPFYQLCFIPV
Procedure, shortened: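 5nM enzyme + 10uM Luciferin-H EGE (=KM), 50mM KPO4; cpd pin-transferred, 10 min 37C; NADPH regen, 60 min 37C; stopped w/ luciferin detection reagent, 20 min; luminescence. Normalized to 57uM ketoconazole (AC100).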
CC(C)C[C@@H](CC(=O)N[C@@H](CCC(=O)O)CC(=O)O)NC(=O)[C@@H]1CCCC[C@H]1NC(=O)C[C@@H](NC(=O)C[C@H](Cc1ccccc1)NC(=O)[C@@H]1CCCC[C@H]1N)C(C)C was tested, and the “activity, negative = inhibition” value was -35.2%.
With CC(C)C[C@@H](CC(=O)N[C@@H](CCCN)CC(=O)N[C@@H]1CCCC[C@H]1C(=O)N[C@H](CC(=O)N[C@@H](CCC(=O)O)CC(=O)O)Cc1c[nH]c2ccccc12)NC(=O)[C@@H]1CNCC[C@H]1N the “activity, negative = inhibition” value was -17%.
For CC(C)C[C@@H](CC(=O)N[C@@H](CCC(=O)O)CC(=O)O)NC(=O)[C@@H]1CNCC[C@H]1NC(=O)C[C@@H](NC(=O)C[C@H](Cc1ccccc1)NC(=O)[C@@H]1CNCC[C@H]1N)C(C)C, the “activity, negative = inhibition” value was -4.21%.
For CC(C)C[C@@H](CC(=O)N[C@@H](CCC(=O)O)CC(=O)O)NC(=O)[C@@H]1CNCC[C@H]1NC(=O)C[C@H](CCCN)NC(=O)C[C@H](Cc1c[nH]c2ccccc12)NC(=O)[C@@H]1CNCC[C@H]1N, the “activity, negative = inhibition” value was -31.5%.
CC(C)[C@@H](CC(=O)N[C@@H]1CCCC[C@H]1C(=O)N[C@H](CC(=O)N[C@@H](CCC(=O)O)CC(=O)O)Cc1c[nH]c2ccccc12)NC(=O)C[C@H](CO)NC(=O)[C@@H]1CNCC[C@H]1N was tested, and the “activity, negative = inhibition” value was -59.6%.
For NCCC[C@@H](CC(=O)N[C@@H]1CCCC[C@H]1C(=O)N[C@H](CC(=O)N[C@@H](CCC(=O)O)CC(=O)O)Cc1c[nH]c2ccccc12)NC(=O)C[C@H](CO)NC(=O)[C@@H]1CCCC[C@H]1N, the “activity, negative = inhibition” value was -28.7%.
NCCC[C@@H](CC(=O)N[C@@H]1CCCC[C@H]1C(=O)N[C@H](CC(=O)N[C@@H](CCC(=O)O)CC(=O)O)Cc1c[nH]c2ccccc12)NC(=O)C[C@H](Cc1c[nH]c2ccccc12)NC(=O)[C@@H]1CCCC[C@H]1N was tested, and the “activity, negative = inhibition” value was -15.8%.
With CC(C)[C@@H](CC(=O)N[C@@H]1CCCC[C@H]1C(=O)N[C@H](CC(=O)N[C@@H](CCC(=O)O)CC(=O)O)Cc1c[nH]c2ccccc12)NC(=O)C[C@H](Cc1ccccc1)NC(=O)[C@@H]1CCCC[C@H]1N the “activity, negative = inhibition” value was -17.5%.
CC(C)C[C@@H](CC(=O)N[C@H](CC(=O)N[C@@H]1CCCC[C@H]1C(=O)N[C@H](CC(=O)N[C@@H](CCC(=O)O)CC(=O)O)Cc1c[nH]c2ccccc12)C(C)C)NC(=O)[C@@H]1CNCC[C@H]1N was tested, and the “activity, negative = inhibition” value was 27.6%.
For CC(C)[C@@H](CC(=O)N[C@@H]1CCCC[C@H]1C(=O)N[C@H](CC(=O)N[C@@H](CCC(=O)O)CC(=O)O)Cc1c[nH]c2ccccc12)NC(=O)C[C@H](Cc1c[nH]c2ccccc12)NC(=O)[C@@H]1CNCC[C@H]1N, the “activity, negative = inhibition” value was -22.1%.
In the case of CC(C)C[C@@H](CC(=O)N[C@@H](CCCN)CC(=O)N[C@@H]1CCCC[C@H]1C(=O)N[C@H](CC(=O)N[C@@H](CCC(=O)O)CC(=O)O)Cc1ccccc1)NC(=O)[C@@H]1CNCC[C@H]1N, the “activity, negative = inhibition” value is reported as -20.1%.
In the case of CC(C)[C@@H](CC(=O)N[C@@H]1CCNC[C@H]1C(=O)N[C@H](CC(=O)N[C@@H](CCC(=O)O)CC(=O)O)Cc1c[nH]c2ccccc12)NC(=O)C[C@H](CO)NC(=O)[C@@H]1CNCC[C@H]1N, the “activity, negative = inhibition” value is reported as -20.1%.
For CC(C)C[C@@H](CC(=O)N[C@@H](CCCN)CC(=O)N[C@@H]1CCCC[C@H]1C(=O)N[C@H](CC(=O)N[C@@H](CCC(=O)O)CC(=O)O)CC(C)C)NC(=O)[C@@H]1CCCC[C@H]1N, the “activity, negative = inhibition” value was -31.1%.
For CC(C)C[C@@H](CC(=O)N[C@H](CC(=O)N[C@@H]1CCNC[C@H]1C(=O)N[C@H](CC(=O)N[C@@H](CCC(=O)O)CC(=O)O)Cc1c[nH]c2ccccc12)C(C)C)NC(=O)[C@@H]1CNCC[C@H]1N, the “activity, negative = inhibition” value was -5.5%.
For O=C1C=CC2=C3c4cc(O)c(O)cc4C[C@@]3(O)COC2=C1O, the Potency was 6.31 µM (active).
For NCCC[C@@H](CC(=O)N[C@@H]1CCCC[C@H]1C(=O)N[C@H](CC(=O)N[C@@H](CCC(=O)O)CC(=O)O)Cc1c[nH]c2ccccc12)NC(=O)C[C@H](Cc1ccccc1)NC(=O)[C@@H]1CNCC[C@H]1N, the “activity, negative = inhibition” value was -25.1%.
For CC(C)C[C@@H](CC(=O)N[C@@H](CCCN)CC(=O)N[C@@H]1CCNC[C@H]1C(=O)N[C@H](CC(=O)N[C@@H](CCC(=O)O)CC(=O)O)Cc1c[nH]c2ccccc12)NC(=O)[C@@H]1CNCC[C@H]1N, the “activity, negative = inhibition” value was -22.1%.
For NCCC[C@@H](CC(=O)N[C@@H]1CCNC[C@H]1C(=O)N[C@H](CC(=O)N[C@@H](CCC(=O)O)CC(=O)O)Cc1c[nH]c2ccccc12)NC(=O)C[C@H](Cc1c[nH]c2ccccc12)NC(=O)[C@@H]1CNCC[C@H]1N, the “activity, negative = inhibition” value was -25.6%.
In the case of NCCC[C@@H](CC(=O)N[C@@H]1CCNC[C@H]1C(=O)N[C@H](CC(=O)N[C@@H](CCC(=O)O)CC(=O)O)Cc1c[nH]c2ccccc12)NC(=O)C[C@H](Cc1ccccc1)NC(=O)[C@@H]1CNCC[C@H]1N, the “activity, negative = inhibition” value is reported as -6.66%.
CC(C)C[C@@H](CC(=O)N[C@@H](CCC(=O)O)CC(=O)O)NC(=O)[C@@H]1CCCC[C@H]1NC(=O)C[C@H](CCCN)NC(=O)C[C@H](Cc1c[nH]c2ccccc12)NC(=O)[C@@H]1CNCC[C@H]1N was tested, and the “activity, negative = inhibition” value was -40.3%.
In the case of COc1cc(/C=C\C(=O)N2CCCCC2=O)cc(OC)c1OC, the “activity, negative = inhibition” value is reported as -37.4%.
With NCCC[C@@H](CC(=O)N[C@@H]1CCCC[C@H]1C(=O)N[C@H](CC(=O)N[C@@H](CCC(=O)O)CC(=O)O)Cc1ccccc1)NC(=O)C[C@H](CO)NC(=O)[C@@H]1CNCC[C@H]1N the “activity, negative = inhibition” value was -54.4%.
